In the library only some 3.1% were active in any assay of this set; here they are far more common.
HSF1 activator = increases HSF-1 driven luciferase reporter signal. NIH3T3-HGL HSF-1 luciferase reporter, MG132, 8 h; 100% = twice DMSO control signal. activation, % at 9 µM. actives 1.7% (n = 300,000). AID 504408;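 active = mean replicate activation of at least 50% with a set share of replicates each reaching 50%; inconclusive = only one of those two conditions met; inactive = mean below 50% and too few replicates reaching it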;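 note: 0% = median of the neutral control wells and 100% = twice that signal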
HIF act = HIF pathway transcriptional activation; U2OS HRE-luciferase reporter, luminescence; normalized: DMSO 0%, desferrioxamine 100%; activation, % at 7.5 µM (by protocol); actives 0.32% (n = 300,000); AID 1910;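 active = mean activation of at least 10% of the iron chelator positive control signal, with at least half of replicates also reaching 10%; inconclusive = mean and replicate majority disagree about reaching 10%; inactive = mean and most replicates under 10%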
HSP90 refold inh = blocks HSP90-mediated luciferase refolding in reticulocyte lysate. actives 0.91% (n = 290,000). Rabbit reticulocyte lysate, luciferase refolding luminescence, 3 h. inhibition, % at 5.6 µM;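 active = inhibition above the screen-wide mean plus 3 SD, computed separately per campaign, cut at about 16% in these data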;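 note: 0% = DMSO wells and 100% = 60 µM geldanamycin wells; inhibitors lower the luminescence because luciferase stays unfolded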
HSF1 inh = HSF1 inhibition. activity change, negative = inhibition, % at 7.5 µM (by protocol). actives 0.77% (n = 300,000). NIH3T3-HGL HSE-luciferase, MG132-induced, luminescence 8 h; stronger effect = lower value;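 active = more than half of replicate wells show activity change below -50%, luminescence cut by over half; inconclusive = some wells, but at most half, below -50%; inactive = no replicate well below -50%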;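 note: luciferase reports HSF-1 transcriptional activity via heat shock element; 0% = median of DMSO wells and -100% = zero luminescence signal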
ARNT TACC3 PPI = disruptors of human ARNT/TACC3 interaction; actives 0.66% (n = 390,000); AlphaScreen His-ARNT PAS-B/GST-TACC3 binding, luminescence; TACC3 fragment carries E629A point mutation; inhibition, % at 9.99 µM; Q9Y6A5;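 active = mean inhibition of replicates at least 50% and at least half of replicates each reaching 50%; inconclusive = half or more replicates reach 50% but mean below 50%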;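 note: 0% = complete ARNT plus TACC3 wells and 100% = ARNT alone without TACC3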
The depositor's hits bear a star; ? = inconclusive; / = no result given; ! = not confirmed by another sample.

SMILES	HSF1 activator	HIF act	HSP90 refold inh	HSF1 inh	ARNT TACC3 PPI
COc1ccc(N)c2c1C(=O)c1ccccc1C2=O	54*	2	-1	31	40
COC(=O)c1ccc(CSc2ncnc3c2oc2ccccc23)o1	113*	1	-2	96	-4
COc1ccccc1Nc1nc(N)nc(CN2CCCCCC2)n1	14	-40	1	0	89*
O=C(Nc1nc2c(s1)CCCC2)c1ccc(Br)s1	59*	2	4	34	3
O=C(Nc1ccc(N2CCOCC2)cc1)c1cccc(S(=O)(=O)N2CCCCC2)c1	3	0	4	-2	-7
O=C(CCN1Cc2ccccc2C1)c1ccc2c(c1)OCCO2	12	1	7	27	1
CCC1(c2ccccc2)NC(=O)N(CC(=O)NCc2ccccc2OC)C1=O (configuration not stated)	107*	0	6	60	-2
CC(C)NC(=O)Nc1ccc2c(c1)C(=O)N([C@H](C)CO)C[C@@H](C)[C@H](CN(C)S(=O)(=O)c1ccccc1)OCCCC[C@H](C)O2	/	/	/	/	2
O=C(CCc1ccccc1)N/N=C/c1cc(Br)ccc1O	19	12*	1	-3	-4
COc1ccc(-n2nnnc2S(=O)(=O)Cc2ccc(C(=O)O)cc2)cc1	94*	-1	5	90	-5
Cn1cc([N+](=O)[O-])c(C(=O)Nc2ccc(-c3nc4ccccc4[nH]3)cc2)n1	408*	1	3	332	-1
COc1ccc(CNC(=O)C2CCN(S(=O)(=O)c3ccc4c(c3)C(C)(C)C(=O)N4C)CC2)cc1	-88	0	4	-84*	-6
C[C@H](CO)N1C[C@H](C)[C@H](CN(C)C)Oc2ccc(NS(=O)(=O)c3cccs3)cc2C1=O	/	/	/	/	-9
COc1cccc(-n2nc(-c3ccnn3-c3cccc(Cl)c3)c(=O)n(C)c2=O)c1	-64	0	3	-54*	1
O=C(C[C@H]1CC[C@@H]2[C@H](COC[C@H](O)CN2C(=O)c2ccc(F)cc2)O1)Nc1ccc(-c2ccccc2)cc1	/	/	/	/	1
COC(=O)C[C@H]1CC[C@H]2[C@H](COc3ccc(NC(=O)c4cc(C)on4)cc3C(=O)N2C)O1	/	/	/	/	-9
COC(=O)c1ccccc1NC(=O)CSc1nnc(C(CO)NC(=O)c2ccccc2Cl)n1C (configuration not stated)	-5	0	2	-1	0
O=C(Cc1cccs1)Nc1nc2ccccc2s1	66*	2	-5	45	-4
C[C@H](CO)N1C[C@H](C)[C@@H](CN(C)Cc2ccc(-c3ccccc3)cc2)Oc2c(NS(=O)(=O)c3ccc(Cl)cc3)cccc2C1=O	/	/	/	/	8
COc1ccccc1-c1cc(C(F)(F)F)nc(S(=O)(=O)CCCC(=O)NCc2ccc(F)cc2)n1	-80	26*	2	-80*	-5
C[C@H](CO)N1C[C@H](C)[C@H](CN(C)C)Oc2ccc(NC(=O)Nc3ccc(F)cc3)cc2C1=O	/	/	/	/	46*
COc1ccc(-c2ccc3c(c2)[C@@H]2[C@@H](CCN2C(=O)c2cnccn2)[C@H](CO)N3)cc1	/	/	/	/	3
Cc1cc(NC(=O)c2ccccc2)n(-c2nc3ccccc3[nH]2)n1	6	24*	2	-1	-3
COCC(=O)Nc1ccc2c(c1)C(=O)N(C)[C@@H]1CC[C@@H](CC(=O)NCc3cccc(F)c3)O[C@H]1CO2	/	/	/	/	10
C=CCN(CC(O)c1cccc([N+](=O)[O-])c1)C(C)CCc1ccccc1 (configuration not stated)	-83	-1	-3	-78*	11
SMILES	HSF1 activator	HIF act	HSP90 refold inh	HSF1 inh	ARNT TACC3 PPI
O=C(N/N=C/c1cc(Cl)ccc1O)C(=O)Nc1ccccc1OC(F)(F)C(F)F	/	/	-5	/	1
O=C1CCCC2=C1C(c1ccc(O)c(O)c1)c1c(ccc3ncccc13)N2 (configuration not stated)	11	0	-4	0	/
Cc1cccc(COc2ccc(/C=N/NC(=O)c3nnn(-c4nonc4N)c3COc3ccc(F)cc3)cc2)c1	6	1	16*	6	-14
O=C(N/N=C/c1cccc([N+](=O)[O-])c1)c1cc(-c2ccccc2)nc2ccccc12	33	0	3	2	5
COCC(=O)N1C[C@@H]2[C@H](c3ccccc31)[C@H](CO)N2Cc1ccc(OC)cc1	/	/	/	/	-5
CCNc1nc(NCC)nc(OCC(=O)O)n1	-11	0	0	-6	-7
COc1ccc(NC(=O)CCc2nnc3ccc(NCc4ccco4)nn23)cc1	1	0	-1	-4	-4
CO[C@H]1CN(C)C(=O)c2cc(NC(=O)c3ccno3)ccc2OC[C@H](C)N(S(C)(=O)=O)C[C@H]1C	/	/	/	/	4
O=C(COC(=O)/C=C/c1ccc([N+](=O)[O-])cc1)NCc1ccco1	0	0	3	-4	1
CC(C)=NOC(=O)c1c(C)noc1-c1snnc1C	14	60*	0	1	1
Clc1ccc(OCc2cn3cccnc3n2)c2ncccc12	29	-4	1	10	1
N#C[C@H]1[C@H](c2ccc(C#Cc3ccccc3F)cc2)[C@@H](CO)N1C(=O)C1CCCCC1	/	/	/	/	47*
O=C(Nc1ccc(Cl)cc1)/C(=C/c1cccc(O)c1)c1nc2ccccc2s1	-74	-6	2	-76*	9
COc1ccc(-c2cc(C(=O)Nc3cc(C)ccc3O)no2)cc1	68*	4	-6	23	0
CC1C(=O)C(C)C(c2ccco2)NC1c1ccco1 (configuration not stated)	-71	1	-3	-64*	-1
COc1ccc(NC(=O)CN2CCc3ccccc3C2)cc1	/	/	/	/	-1
C/C=C/c1ccc2c(c1)O[C@@H](CN(C)Cc1ccncc1)[C@H](C)CN([C@H](C)CO)S2(=O)=O	/	/	/	/	-5
CC(=O)c1ccc(OCC(O)CN2CCN(Cc3ccc4c(c3)OCO4)CC2)cc1 (configuration not stated)	-7	/	2	-61*!	-9
C[C@@H]1CN([C@@H](C)CO)C(=O)c2cc(-c3cccc(C(=O)N(C)C)c3)cnc2O[C@H]1CN(C)S(=O)(=O)c1cccc(F)c1	/	/	/	/	-5
O=C(Nc1cccc(Cl)c1)C1CCCN(S(=O)(=O)c2ccc(F)cc2)C1 (configuration not stated)	89*	0	-2	44	-6
CCc1nc(SCC(=O)Nc2ccc(F)cc2F)c2c(=O)n(C)c(=O)n(C)c2n1	6	-1	-2	1	1
COc1ccc(NC(=O)N(C)C[C@@H]2OCCCC[C@H](C)Oc3ccc(NC(=O)Nc4c(C)noc4C)cc3C(=O)N([C@@H](C)CO)C[C@@H]2C)cc1	/	/	/	/	-2
Nc1nnc(COc2ccc(Br)cc2Br)s1	92*	/	0	46	4
COc1cccc(C(=O)Nc2ccc3c(c2)C(=O)N(C)[C@@H]2CC[C@@H](CC(=O)NCC4CC4)O[C@H]2CO3)c1	/	/	/	/	-12
O=C1C=CC(=O)N1N(c1ccccc1)c1ccccc1	69*	1	2	57	-7

Assay outcomes deposited in PubChem BioAssay by several laboratories.
